In all, about 52,000 compounds went through this assay and about 4,300 (8.3%) were called active. No stated cut-off is given here; in the data, active means survival mostly below about 52% (no sharp cut-off); inactive means mostly above about 56%. The sample as a whole holds a higher share of actives than the screen did.
System: DeltatarO mutant
Assay: S. aureus survival, RN4220 and DeltatarO strains – OD600, teichoic acid synthesis inhibitors, primary screen (AID 463173)
Conditions: S. aureus RN4220 wild type/DeltatarO growth, OD600, 18 h, stronger effect = lower value, screened at 18.75 µg/mL (by protocol)

SMILES	survival
Cn1ncc(C(=O)N2CCN(c3ccccc3)CC2)c1C1CCN(C(=O)OC(C)(C)C)CC1	78% (inactive)
CCN(C(=O)CCc1nc(-c2ccc(C)cc2)no1)c1cccc(Cl)c1	-5% (active)
O=C(c1ccc2c(Cl)c3c(nc2c1)CCCC3)N1CCN(c2ccc(Cl)cc2)CC1	92% (inactive)
COC(=O)c1sccc1S(=O)(=O)N(CC(=O)Nc1cccc(C)c1C)c1ccc(C)c(C)c1	89% (inactive)
COc1cc(S(=O)(=O)NCCc2c(C)[nH]c3ccccc23)c(C)cc1C	56% (inactive)
COc1ccc(NC(=O)c2nnn(Cc3ccc(Br)cc3F)c2N)c(OC)c1	68% (inactive)
CC(CN=CC1=C(O)CC(C)(C)CC1=O)N=CC1=C(O)CC(C)(C)CC1=O (stereo not given)	101% (inactive)
COc1ccc(-c2nc(C(N)=O)c3c(n2)n(-c2ccccc2OC)c(=O)n3C)c(OC)c1	82% (inactive)
O=C(c1cc2ccc3cccnc3c2[nH]1)N1CCN(c2ccccc2)CC1	75% (inactive)
CCC(CC)C(=O)Nc1cccc(-c2nc3ccccc3s2)c1	53% (inactive)
CC1CN(c2ccc(Cl)cc2)c2nc3c(c(=O)n(CC(=O)O)c(=O)n3C)n2C1 (stereo not given)	84% (inactive)
COc1ccc2c(c1)cc1c(=O)n(CC(=O)NC(C)C)nc(C)n12	78% (inactive)
CCCn1c(=NC(=O)c2cc3ccccc3o2)c(C(=O)OCC)cc2c(=O)n3ccccc3nc21	27% (active)
Cc1ccc(C(=O)Nc2ccc(NC(=O)c3cccs3)cc2)cc1C	66% (inactive)
COc1ccc(CCn2c(=O)c3cccnc3n(CC(=O)Nc3ccc(C)cc3C)c2=O)cc1OC	78% (inactive)
COc1ccc(-n2nc3cc(C)c(NC(=O)Cc4ccc(Cl)cc4)cc3n2)cc1	56% (inactive)
Cc1ccc(Cl)cc1NC(=O)CCCn1c(=O)c2cccn2c2cccnc21	100% (inactive)
C#CCn1c(=NC(=O)c2ccc3c(c2)OCCO3)sc2cc(OC)c(OC)cc21	102% (inactive)
O=c1oc2ccc3ccccc3c2cc1-c1nnc(Nc2ccc(F)cc2)s1	78% (inactive)
COc1ccc(-c2nnc(SCC#N)o2)cc1	74% (inactive)
COc1ccc(-c2cc(C(=O)Oc3ccc(C)cc3)c3cc(C)ccc3n2)cc1	22% (active)
COC(=O)c1ccn(-c2nc(-c3ccc(Cl)cc3)cc(C(F)(F)F)n2)n1	13% (active)
Cc1cc(C)nc(NC(=O)COc2ccc(Br)cc2)n1	84% (inactive)

SMILES	survival
Cc1cccc(Cn2c(SCc3ccc(C(=O)NCc4ccccc4)cc3)nc3cccnc32)c1	46% (active)
Cc1ccc(N2C(=O)CSC23C(=O)N(CC(=O)NCCc2ccccc2)c2ccccc23)cc1C (stereo not given)	95% (inactive)
Cc1ccc(/C=C/c2nc3ccccc3[nH]2)cc1	67% (inactive)
O=C(CSc1nc2c([nH]c3ccccc32)c(=O)n1-c1ccc(F)cc1)Nc1ccc2c(c1)OCO2	58% (inactive)
Cc1ccc(C)c(Cn2c(=O)n(CCCCC(=O)NCc3ccccc3Cl)c(=O)c3ccccc32)c1	107% (inactive)
COc1ccc(S(=O)(=O)NCCc2cn3ccsc3n2)cc1	86% (inactive)
COCC(=O)NCc1nc2cccnc2n1Cc1ccc(F)cc1	60% (inactive)
CCOC(=O)c1c(-c2ccccc2)csc1NC(=O)c1cc(-c2ccc(C)c(F)c2)on1	52% (active)
O=C(Nc1ccc(S(=O)(=O)N2CCCCC2c2cccnc2)cc1)c1ccc(Br)cc1 (stereo not given)	92% (inactive)
Cc1cccc(NC(=O)c2oc3ccccc3c2NC(=O)Cc2coc3ccc(C(C)C)cc23)c1	67% (inactive)
CC(=O)c1cccc(NC(=O)c2ccc3c(c2)CCN3S(=O)(=O)c2ccccc2)c1	44% (active)
COc1ccc(C2=C(C)C(N3CCC(C(=O)NCc4ccc(C)o4)CC3)=NS2(=O)=O)cc1	74% (inactive)
Cn1c(=O)c2c(nc(SCC(=O)Nc3ccccc3F)n2Cc2ccc(Cl)cc2)n(C)c1=O	80% (inactive)
Cc1cccc(NC(=O)CCNS(=O)(=O)c2ccc3c(c2)CCCC(=O)N3)c1C	96% (inactive)
Cc1cccc(C)c1OCc1nc2c3cnn(-c4ccccc4Br)c3ncn2n1	69% (inactive)
Cc1nn(CCCC(=O)Nc2ccccc2C(F)(F)F)c(=O)c2c1sc1ccccc12	74% (inactive)
CCC(NC(=O)Nc1ccc(OC)c(OC)c1)c1c(-n2cccc2)sc2c1CCN(C)C2 (stereo not given)	65% (inactive)
Nc1ncc(S(=O)(=O)Nc2ccc(OC(F)(F)F)cc2)cn1	79% (inactive)
Cc1cc2ccccc2n1-c1ccc(C(=O)N2CCC(C(=O)NCc3ccc(F)cc3)CC2)s1	6% (active)
Cc1cccc(NC(=O)c2cnc3sc(N4CCCC4)nn3c2=O)c1C	73% (inactive)
CCN(C(=O)CCc1nc(-c2ccc(C)cc2)no1)c1cccc(C(F)(F)F)c1	-5% (active)
CCn1c(=NC(=O)c2ccc3c(c2)OCCO3)sc2c(C)ccc(OC)c21	120% (inactive)
CCc1ccc(NC(=O)N2c3ccccc3Sc3ccccc32)cc1	-2% (active)

SMILES	survival
COCCCNC(=O)c1c(NC(=O)c2nc(S(C)(=O)=O)ncc2Cl)sc2c1CCCC2	53% (inactive)
O=C(CSc1ccccc1)Nc1c[nH]c(=O)[nH]c1=O	78% (inactive)
C=CCc1cccc2cc(C(=O)NCCc3c(C)[nH]c4c(C)cccc34)c(=O)oc12	48% (inactive)
CCOc1ccc(Nc2c(S(=O)(=O)c3ccccc3)cnc3ccc(CC)cc23)cc1	34% (active)
CCOc1ccc(-c2nnc(Nc3ccc(S(N)(=O)=O)cc3)c3ccccc23)cc1	56% (inactive)
O=C1C2=C(Nc3ccccc3SC2c2ccc(Cl)c(Cl)c2)c2ccccc21 (stereo not given)	22% (active)
CCOc1ccc(CNC(=O)c2ccc3c(Cl)c4c(nc3c2)CCCC4)cc1	75% (inactive)
Cc1cc(-c2ccc(C)c(S(=O)(=O)Nc3cccc(C)n3)c2)on1	75% (inactive)
Cc1ccc2nc(/C(C#N)=C/c3ccccc3F)[nH]c2c1	31% (active)
CCC(C(=O)Nc1cc(F)ccc1F)n1nc(C)c2c(C)n(-c3ccc(C)cc3)nc2c1=O (stereo not given)	87% (inactive)
CCc1ccc(NC(=O)c2cnn3c(C(F)F)cc(C)nc23)cc1	96% (inactive)
Cc1ccc(-n2nc(CO)c(C(=O)NCCO)n2)cc1	82% (inactive)
CCc1ccccc1NC(=O)N1CCOc2ccccc21	106% (inactive)
COc1ccc(N(C(=O)/C=C\C(=O)Nc2ccc(Cl)cc2)C(C(=O)NCc2ccco2)c2ccc(C)cc2)cc1 (stereo not given)	115% (inactive)
CCOc1ccc(-c2nonc2NC(=O)c2oc3cc(C)c(C)cc3c2C)cc1OCC	43% (active)
COc1ccc(Nc2nc(N)nc(N)c2S(=O)(=O)c2ccccc2)cc1	78% (inactive)
Cc1ccc(NC(=O)CCNS(=O)(=O)c2ccc3c(c2)CCN3C(=O)C2CC2)c(Cl)c1	83% (inactive)
Cc1cc(C)cc(OCCn2c(CCNC(=O)C3CCCCC3)nc3ccccc32)c1	92% (inactive)
CC(SCc1ccccc1)C(=O)NCc1ccccn1 (stereo not given)	77% (inactive)
Cc1cccc(OCC(=O)Nc2cccc3cccnc23)c1C	60% (active)
Cc1ccc(N2CC(C(=O)NCCS(=O)(=O)N3CCN(c4ccc(F)cc4)CC3)CC2=O)cc1 (stereo not given)	89% (inactive)
Cc1cccc(CC(=O)NC2CC(=O)N(c3ccc4c(c3)OCCO4)C2)c1 (stereo not given)	72% (inactive)
CN(C)c1ccc(CNC(=O)CCn2c(=O)c3cccn3c3ccc(F)cc32)cc1	57% (inactive)

SMILES	survival
O=C(Nc1ccccc1C(F)(F)F)c1ccc2oc(=O)c(S(=O)(=O)c3ccc(F)cc3)cc2c1	89% (inactive)
Cc1cccc(-n2c(=O)c3c4c(sc3n3cnnc23)CCCC4)c1	72% (inactive)
CCN(CC)C(=O)c1cc2c(n(-c3ccc(OC)cc3)c1=O)CC(C)(C)CC2=O	70% (inactive)
Cc1cccc(OCc2nc(C#N)c(NCc3ccccc3Cl)o2)c1	53% (inactive)
Cc1ccc(-c2nc(C(=O)NCc3ccc(Cl)cc3)c3n2CCCCC3)cc1	56% (inactive)
COc1ccccc1N1CCN(C(=O)c2cn(C)c3ccc(S(=O)(=O)N4CCOCC4)cc3c2=O)CC1	84% (inactive)
COc1ccc(NS(=O)(=O)c2cc3[nH]c(=O)c(=O)[nH]c3cc2C)cc1Cl	94% (inactive)
COc1ccc(NC(=O)C2CCC(CNS(=O)(=O)c3ccc4c(c3)C(C)(C)C(=O)N4C)CC2)cc1 (stereo not given)	54% (inactive)
COc1ccc(C(=O)Nc2nnc(S(=O)(=O)N(C)c3ccc(C)cc3)s2)cc1	79% (inactive)
COc1cccc(N2CCN(c3ncnc4onc(-c5ccc(F)cc5)c34)CC2)c1	83% (inactive)
CCOc1cc(-c2nc(-c3ccc(Br)cc3)no2)cc(OCC)c1OCC	118% (inactive)
Cc1ccc(-c2nc3ccccc3[nH]2)cc1NC(=O)COc1ccc(Cl)cc1Cl	18% (active)
CCOc1ccc(CCNC(=O)Cn2ccc3cc(S(=O)(=O)N4CCCCC4)ccc32)cc1	102% (inactive)
CC(C)(C)C(=O)OCc1cc(=O)n2nc(C3CCCCC3)sc2n1	80% (inactive)
CCOc1ccc(C2C(=O)N(C3CCCCCC3)CC(=O)N2Cc2ccc(C)cc2)cc1OC (stereo not given)	96% (inactive)
CCCN(CCC)c1nc(-c2ccccc2F)nc2ccccc12	4% (active)
COc1ccccc1NC(=O)COC(=O)CC(C)(C)CC1=NS(=O)(=O)c2ccccc2N1	-1% (active)
Cc1cc(NC(=O)CCS(=O)(=O)c2cc(Br)cc3c2N(C(=O)C2CC2)CC3)ccc1Br	83% (inactive)
COC(=O)c1ccc2c(=O)n(CCCCCC(=O)NCCc3ccccc3)c(=O)[nH]c2c1	79% (inactive)
CCOC(=O)CCc1c(C)nc2cc(-c3cc(OC)cc(OC)c3)[nH]n2c1=O	90% (inactive)
CCn1c(=O)c2sccc2n2c(CCC(=O)Nc3ccc(OC)c(Cl)c3)nnc12	89% (inactive)

Source: PubChem BioAssay AID463173 (ICCB-Longwood Screening Facility, Harvard Medical School, 2010)
